The record followed here is PubChem BioAssay.

Active and inactive are the calls of the source.

Assay [1] can be described thus: binders of probe aFSTL3 on microarray, primary screen, stem cell growth factor project, biochemical, small-molecule microarray, fluorescence 635/667 (AID 1064).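 Further: measures binding of the biotinylated anti-FSTL3 antibody to printed compounds.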 The conditions noted are these: higher = more signal.
Assay [2] can be described thus: binders from COS7 lysate, DM2A8 probe, primary screen, torsin A project, cell lysate, small-molecule microarray, fluorescence 635/667 (AID 1065). Conditions: higher = more signal, COS7 lysate expressing mutant human TOR1A.
Assay [3] is described as follows: binders of probe aFGF2 on microarray, primary screen, stem cell growth factor project, biochemical, small-molecule microarray, fluorescence 635/667 (AID 1067).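 Further: measures binding of biotinylated aFGF2 protein to printed compounds on slides; z-score merges feature fluorescence and signal-to-noise across triplicate slides.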 The conditions noted are these: higher = more signal.
Assay [4] can be described thus: binders of probe aFGF10 on microarray, primary screen, stem cell growth factor project, biochemical, small-molecule microarray, fluorescence 635/667 (AID 1071).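 Further: score merges 667 nm spot intensity and signal to noise from triplicate slides.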 The conditions noted are these: higher = more signal.
Assay [5] addresses Neurogenic locus notch homolog protein 2 (Homo sapiens) (UniProt Q04721). Put plainly: Notch2 binders on small-molecule microarrays, primary screen, biochemical, small-molecule microarray, 635 nm fluorescence, stem cell growth factors (AID 1073). The conditions noted are these: Notch2 binding, higher = more signal.
The target in assay [6] is Pro-neuregulin-1, membrane-bound isoform (Homo sapiens) (UniProt Q02297). Put plainly: NRG1 binders on small-molecule microarrays, primary screen, psychiatric disease protein project, biochemical, small-molecule microarray, fluorescence 635/667 (AID 1075).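 Further: score combines 667 nm spot fluorescence with signal to noise.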 The conditions noted are these: NRG1 binding, 635 nm fluorescence, higher = more signal.
The subject of assay [7] is Neuregulin-1 EGF-like domain. As to the kind of experiment: binders of neuregulin-1 EGF-like domain, primary screen, biochemical, small-molecule microarray, 635 nm fluorescence (AID 1081).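 Further: binding of the protein to compounds printed on small-molecule microarray slides.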 Conditions: small-molecule microarray binding, higher = more signal.
Assay [8] in a line: FRG1 promoter luciferase signal modulators, primary screen, FRG1 inhibition for FSHD, cell-based, C2C12 myotubes, firefly/Renilla luciferase, luminescence (AID 1084). The conditions noted are these: higher = more signal, called active from +8 up or from −8 down.
A short description of assay [9]: binders of probe aFST on microarray, primary screen, stem cell growth factor project, biochemical, small-molecule microarray, fluorescence 635/667 (AID 1086).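 Further: score merges 667 nm fluorescence with signal-to-noise of each printed compound spot.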 The conditions noted are these: higher = more signal.
A short description of assay [10]: binders of probe aHhip on microarray, primary screen, stem cell growth factor project, biochemical, small-molecule microarray, fluorescence 635/667 (AID 1087).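 Further: score merges spot fluorescence at 667nm with spot signal to noise ratio.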 Conditions: higher = more signal.

Sequence of Neurogenic locus notch homolog protein 2 (Homo sapiens) (Q04721 whole entry, looked up, canonical isoform): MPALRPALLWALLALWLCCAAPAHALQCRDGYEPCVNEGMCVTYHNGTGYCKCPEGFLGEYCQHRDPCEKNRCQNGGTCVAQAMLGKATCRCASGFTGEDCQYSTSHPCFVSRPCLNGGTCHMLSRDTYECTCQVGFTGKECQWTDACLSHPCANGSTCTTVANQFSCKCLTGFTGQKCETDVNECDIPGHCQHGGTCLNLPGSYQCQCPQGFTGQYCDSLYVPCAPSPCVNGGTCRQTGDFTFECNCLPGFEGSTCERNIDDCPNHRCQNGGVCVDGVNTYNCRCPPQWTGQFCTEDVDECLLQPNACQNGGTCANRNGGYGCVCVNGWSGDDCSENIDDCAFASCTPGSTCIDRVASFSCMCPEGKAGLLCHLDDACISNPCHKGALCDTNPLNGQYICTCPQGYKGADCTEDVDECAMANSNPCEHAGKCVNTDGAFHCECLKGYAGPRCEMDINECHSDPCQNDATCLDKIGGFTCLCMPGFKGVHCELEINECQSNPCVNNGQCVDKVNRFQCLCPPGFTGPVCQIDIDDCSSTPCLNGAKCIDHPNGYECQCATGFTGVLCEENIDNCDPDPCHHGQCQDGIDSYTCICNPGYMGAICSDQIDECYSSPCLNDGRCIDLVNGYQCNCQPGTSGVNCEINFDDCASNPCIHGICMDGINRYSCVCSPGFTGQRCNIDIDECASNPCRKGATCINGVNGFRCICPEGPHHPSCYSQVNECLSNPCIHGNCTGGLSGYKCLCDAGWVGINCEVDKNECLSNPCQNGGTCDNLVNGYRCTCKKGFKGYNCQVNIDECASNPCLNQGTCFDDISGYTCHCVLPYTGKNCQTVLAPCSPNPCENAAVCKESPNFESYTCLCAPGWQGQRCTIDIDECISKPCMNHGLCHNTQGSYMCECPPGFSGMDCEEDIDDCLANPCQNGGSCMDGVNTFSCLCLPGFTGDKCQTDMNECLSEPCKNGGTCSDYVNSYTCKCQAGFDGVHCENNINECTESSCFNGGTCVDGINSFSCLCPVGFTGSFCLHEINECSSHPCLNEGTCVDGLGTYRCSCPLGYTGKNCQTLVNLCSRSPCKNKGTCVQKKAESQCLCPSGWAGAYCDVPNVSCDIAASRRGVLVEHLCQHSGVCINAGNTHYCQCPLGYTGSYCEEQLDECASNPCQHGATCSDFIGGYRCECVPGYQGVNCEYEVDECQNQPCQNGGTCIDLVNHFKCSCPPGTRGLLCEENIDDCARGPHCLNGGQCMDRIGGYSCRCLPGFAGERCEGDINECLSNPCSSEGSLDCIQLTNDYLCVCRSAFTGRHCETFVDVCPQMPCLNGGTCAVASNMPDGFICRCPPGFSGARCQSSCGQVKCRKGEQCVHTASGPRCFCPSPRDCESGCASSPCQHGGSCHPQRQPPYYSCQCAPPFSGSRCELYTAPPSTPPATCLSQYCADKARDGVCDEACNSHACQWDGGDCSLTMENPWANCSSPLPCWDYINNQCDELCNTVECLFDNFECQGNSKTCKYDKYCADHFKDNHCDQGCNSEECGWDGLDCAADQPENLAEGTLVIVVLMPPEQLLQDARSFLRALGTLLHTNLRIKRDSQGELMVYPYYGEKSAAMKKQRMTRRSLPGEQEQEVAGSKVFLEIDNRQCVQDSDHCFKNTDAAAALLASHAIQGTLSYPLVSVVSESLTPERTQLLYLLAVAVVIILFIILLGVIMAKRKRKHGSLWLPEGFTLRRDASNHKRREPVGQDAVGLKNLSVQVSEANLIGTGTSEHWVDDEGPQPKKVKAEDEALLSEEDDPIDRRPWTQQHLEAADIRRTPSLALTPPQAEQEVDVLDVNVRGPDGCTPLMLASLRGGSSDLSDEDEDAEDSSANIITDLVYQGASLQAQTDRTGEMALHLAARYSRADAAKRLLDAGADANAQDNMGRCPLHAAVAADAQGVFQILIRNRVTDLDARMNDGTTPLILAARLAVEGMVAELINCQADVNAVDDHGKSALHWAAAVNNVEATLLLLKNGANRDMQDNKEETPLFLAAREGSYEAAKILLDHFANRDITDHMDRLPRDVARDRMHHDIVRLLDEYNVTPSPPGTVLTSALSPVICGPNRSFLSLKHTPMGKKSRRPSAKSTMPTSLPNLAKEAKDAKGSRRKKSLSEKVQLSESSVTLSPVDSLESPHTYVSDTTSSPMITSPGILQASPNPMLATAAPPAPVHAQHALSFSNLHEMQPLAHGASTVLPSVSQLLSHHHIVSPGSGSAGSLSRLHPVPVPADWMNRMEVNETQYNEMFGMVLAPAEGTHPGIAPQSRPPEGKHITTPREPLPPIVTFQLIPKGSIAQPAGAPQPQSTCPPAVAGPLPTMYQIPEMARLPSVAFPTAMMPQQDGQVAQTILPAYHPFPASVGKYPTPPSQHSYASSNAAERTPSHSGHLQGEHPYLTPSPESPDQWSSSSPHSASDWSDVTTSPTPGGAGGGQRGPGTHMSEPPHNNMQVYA
Sequence of Pro-neuregulin-1, membrane-bound isoform (Homo sapiens) (Q02297 whole entry, looked up, the tested form may be a part, canonical isoform): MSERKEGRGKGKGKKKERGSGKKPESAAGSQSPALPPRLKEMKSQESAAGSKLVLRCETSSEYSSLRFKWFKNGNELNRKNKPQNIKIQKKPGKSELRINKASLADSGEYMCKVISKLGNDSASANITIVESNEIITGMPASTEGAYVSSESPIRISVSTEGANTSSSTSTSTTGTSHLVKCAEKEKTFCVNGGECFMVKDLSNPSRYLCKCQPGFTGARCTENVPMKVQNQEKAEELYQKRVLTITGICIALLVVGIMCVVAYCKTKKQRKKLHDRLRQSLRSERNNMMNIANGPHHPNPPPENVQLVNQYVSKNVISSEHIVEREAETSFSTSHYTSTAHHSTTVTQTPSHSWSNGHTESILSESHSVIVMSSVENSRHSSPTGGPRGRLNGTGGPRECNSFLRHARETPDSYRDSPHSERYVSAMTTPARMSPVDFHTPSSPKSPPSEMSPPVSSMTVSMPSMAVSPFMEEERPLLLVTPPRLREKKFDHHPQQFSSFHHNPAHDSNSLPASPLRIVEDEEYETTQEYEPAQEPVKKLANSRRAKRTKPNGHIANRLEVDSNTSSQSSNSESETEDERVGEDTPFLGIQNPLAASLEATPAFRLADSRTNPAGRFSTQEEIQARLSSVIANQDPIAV

For the compound `CC[C@H]1C2=C3C(CC[C@H]4C(OCc5ccc(F)cc5C(F)(F)F)OC[C@](C)([C@@H]34)N(C(=O)OC(C)(C)C)C2)C(COC)C1COC` (stereo not given in full), the composite z-score was -0.117 in [1]; -0.281 in [2]; 0.0253 in [3]; 0.0921 in assay [4]; 0.84 in [5]; 0.336 in [6]. Besides, the results for the composite z-score in assay [7], in [9] and in [10] were -0.0151, 0.857 and -0.329, respectively. Moreover, in [8], the z-score was 1.18 (inactive).

`CCOC(=O)C[C@H]1[C@H](OC(=O)Cc2ccc3c(c2)OCO3)[C@@H](NC(=O)CC(C)C)c2cc(OCCCO)ccc2N1C(=O)Cc1ccc(OC)cc1`: the composite z-score in assay [1] is -0.244; in assay [2] it was 0.0682; in assay [3] it was -0.114; in assay [4], 0.103; in assay [5], -0.0727; in [6], -0.308. The composite z-score in assay [7] is 0.258; in [9], -0.207; in assay [10] it was -0.245. Besides, the z-score in assay [8] is -2.61 (inactive).

With `Cc1ccc(S[C@]2(C(=O)NCC(F)(F)F)CC(=O)N(C3CCCCC3)[C@@H]2c2ccc(CO)cc2I)cc1`, the composite z-score in assay [1] is -0.203; in assay [2], 0.0659; in assay [3], 0.0464; in assay [4], 0.594; in assay [5], 1.18; in assay [6], 0.405. In addition, the composite z-score in [7] was found to be 1.18; in assay [9], 0.233; in [10], 0.213. For the same compound, the z-score in assay [8] was -2.91 (inactive).

Regarding `COC(=O)[C@@]1(Cc2ccccc2N=[N+]=[N-])N=C(c2ccc(OCCCO)cc2)O[C@H]1c1ccccc1N=[N+]=[N-]`, the composite z-score in [1] was 0.663; in [2], 0.192; in assay [3], 0.0131; in assay [4], -0.0009; in assay [5], 0.648; in assay [6] it was 0.859. In addition, the composite z-score in [7] was 1.27; in [9] it was 0.214; in assay [10], -0.0123. Besides, in [8], the z-score was -0.492 (inactive).

As for `COCCOC(=O)N1C(=O)[C@@]2(c3cc(C#Cc4ccc(OC)cc4)ccc31)[C@H](C(=O)Nc1nc3ccccc3s1)[C@H]1C(=O)O[C@H](c3ccccc3)[C@H](c3ccccc3)N1[C@@H]2c1ccc(O)cc1`, the composite z-score in [1] is 0.0683; in assay [2] it was -0.164; in assay [3], 0.0289; in assay [4], 0.445; in [5], 1.06; in [6], 1.19. The composite z-score was 1.22 in assay [7], 0.286 in assay [9] and 0.282 in [10]. Also, the z-score in [8] was 2.65 (inactive).

Regarding `C=CCN1Cc2ccccc2[C@H]2OC(c3ccc(OCCCO)cc3)=N[C@@]2(CC=C)C1=O`, the composite z-score was 0.451 in assay [1]; 0.169 in assay [2]; 0.0188 in assay [3]; -0.177 in [4]; 1.12 in assay [5]; 1.44 in assay [6]. Besides, the composite z-score in [7] worked out at 1.42; in [9] it was 0.633; in assay [10], 0.0401. Also, the z-score in assay [8] is -2.18 (inactive).

In the case of `CN1C(=O)C2C=CC(C(O)c3cccc4ccccc34)N(N3CCCCC3)C2C1=O` (stereo not given), the composite z-score in assay [1] was 0.827; in assay [2] it was 1.12; in assay [3] it was -0.0122; in assay [4], 0.691; in assay [5], 1.48; in assay [6], 1.67. Besides, the results for the composite z-score in assay [7], in assay [9] and in [10] were 1.19, 0.785 and 0.0873, respectively. The z-score in assay [8] was 1.09 (inactive).

Consider `CCCCO[C@H]1C[C@H]2C(I)=C[C@@H]1C(=O)[C@]21CO1`, for which the composite z-score in assay [1] was -0.329; in assay [2] it was 0.823; in assay [3], -0.0706; in assay [4], 0.0657; in assay [5] it was -0.361; in assay [6], -0.149. Also, the composite z-score in assay [7] was -0.44; in assay [9], -0.323; in assay [10] it was -0.236. Moreover, the z-score in assay [8] is 1.43 (inactive).

For `CC(C)N1CC=CC23O[C@@H]4C=CCOC(=O)[C@@H]4[C@H]2C(=O)N(CCCO)[C@@H]3C1=O` (stereo not given in full), the composite z-score in assay [1] is 0.645; in [2] it was 1.64; in [3], -0.188; in assay [4], 0.425; in [5] it was -0.671; in assay [6], 1.57. Moreover, the composite z-score was 1.58 in assay [7], -0.436 in assay [9] and -0.16 in [10]. The z-score in assay [8] was -0.385 (inactive).

In the case of `COCCCNC(=O)[C@@]1(Cc2ccccc2N=[N+]=[N-])COC(c2ccc(OCCCO)cc2)=N1`, the composite z-score is 0.846 in [1]; 0.0792 in [2]; 0.146 in assay [3]; 0.805 in [4]; 1 in [5]; 1.54 in [6]. The composite z-score in [7] is 1.27; in assay [9] it was 0.734; in [10], -0.274. Further, the z-score in [8] was 0.554 (inactive).

On to `O=C1C2C=CC(C(O)c3ccccc3)N(Nc3ccccc3F)C2C(=O)N1c1ccccc1` (stereo not given), for which the composite z-score in assay [1] is -0.283; in [2], 0.932; in assay [3], 0.0248; in assay [4] it was 0.373; in [5], 0.99; in assay [6], 0.801. Besides, the composite z-score in [7] is 0.834; in assay [9], 0.444; in assay [10] it was -0.191. Moreover, in assay [8], the z-score was -2.14 (inactive).

For the compound `Cc1ccc(S[C@]2(C(=O)NCC(F)(F)F)CC(=O)N(Cc3ccccc3)[C@@H]2c2ccc(CO)cc2I)cc1`, the composite z-score in assay [1] is 0.512; in assay [2] it was 0.156; in assay [3] it was -0.0502; in assay [4], 0.284; in assay [5], 0.0341; in [6], 1.82. In addition, the composite z-score in assay [7] was 0.923; in assay [9] it was 0.164; in assay [10], -0.236. Besides, the z-score in assay [8] is -0.646 (inactive).

For the compound `COCCOC(=O)N1C(=O)[C@@]2(c3cc(C#CCCO)ccc31)[C@H](c1ccccc1OCCO)N1[C@H](c3ccccc3)[C@H](c3ccccc3)OC(=O)[C@H]1[C@@H]2C(=O)Nc1nc2ccccc2s1`, the composite z-score in [1] is 0.406; in [2], 1.13; in assay [3], -0.0066; in assay [4] it was 0.662; in [5] it was 1.42; in assay [6] it was 1.51. Besides, the composite z-score was 1.31 in assay [7], 0.617 in assay [9] and -0.254 in assay [10]. Moreover, in assay [8], the z-score is 1.47 (inactive).

For `C=CC[C@@]1(C(=O)N2CCOCC2)N=C(c2ccc(OCCCO)cc2)O[C@@H]1c1ccccc1CN=[N+]=[N-]`, the composite z-score was -0.0448 in [1]; 0.326 in assay [2]; 0.141 in [3]; 1.01 in assay [4]; 1.62 in assay [5]; 1.53 in assay [6]. The composite z-score in [7] was determined as 1.15; in [9] it was 1.17; in [10] it was 0.0722. The z-score in assay [8] was -1.21 (inactive).
